Screening results: PubChem BioAssay, National Center for Advancing Translational Sciences (NCATS)
GBA activity: alters purified human glucocerebrosidase activity. purified enzyme, resorufin glucoside fluorescence (screen aimed at inhibitors), 20 min. Potency, µM. 1.1% of 48,000 active. AID 360; in the data active = potency below about 15 µM; inconclusive = mostly about 16 µM to 33 µM;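 note: potency is the fitted concentration of half-maximal effect; the screen sought inhibitors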
Target sequence (P04062 whole entry, looked up): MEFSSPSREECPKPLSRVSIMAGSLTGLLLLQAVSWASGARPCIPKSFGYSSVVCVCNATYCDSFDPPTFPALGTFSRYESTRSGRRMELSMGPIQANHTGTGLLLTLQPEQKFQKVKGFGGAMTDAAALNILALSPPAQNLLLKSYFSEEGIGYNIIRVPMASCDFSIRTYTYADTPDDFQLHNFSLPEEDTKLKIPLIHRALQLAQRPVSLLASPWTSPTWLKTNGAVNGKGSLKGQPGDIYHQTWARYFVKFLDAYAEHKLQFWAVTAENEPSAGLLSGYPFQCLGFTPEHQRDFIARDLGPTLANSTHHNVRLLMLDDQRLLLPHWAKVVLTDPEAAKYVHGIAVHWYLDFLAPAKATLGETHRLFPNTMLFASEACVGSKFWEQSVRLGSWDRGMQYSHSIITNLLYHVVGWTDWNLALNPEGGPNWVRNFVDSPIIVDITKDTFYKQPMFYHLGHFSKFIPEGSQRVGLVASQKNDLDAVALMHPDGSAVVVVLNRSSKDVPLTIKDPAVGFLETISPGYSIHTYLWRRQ
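Normal human glucocerebrosidase (0.2 nM final) was assayed with resorufin β-D-glucopyranoside (30 uM final) in 50mM citric acid/KH2PO4, 10mM sodium taurocholate, 0.01% tween-20, pH 5.9. Compounds were titrated; fluorescence (Ex 548, Em 600) read after 20 min at RT.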
AID923: qHTS Assay for Allosteric/Competitive Inhibitors of Caspase-1: Spectroscopic Profiling in AFC Spectral Region; Potency, µM (top dose mostly 57.5 µM), without a hit: at the highest dose fluorescence increase, hits mostly activators; compound fluorescence, AFC spectral region (405/520 nm); 1.1% of 75,000 active; note: potency is the fitted concentration of half-maximal effect; 0% is about no effect
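Compound autofluorescence profiled at 405 nm ex/520 nm em during kinetic caspase 1 run (50 nM enzyme, 5 uM Ac-WEHD-AFC, HEPES pH 7.5, 10 mM DTT). Titration up to 57 uM; baseline from regression intercept, normalized to AFC standard curve.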
4-MU autofl: 4-MU region autofluorescence | compound autofluorescence, 340/450 nm, 4-MU equivalents; active compounds read high | max dye-equivalent concentration, M | 11% of 59,000 active | AID 589; in the data active = max dye-equivalent concentration above about 10 nM; inconclusive = mostly about 1.1 nM to 9.6 nM
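Compounds in 100 mM Tris, pH 8.0, incubated 15 min at room temperature, then fluorescence read at 340 nm excitation/450 nm emission. Signal converted to 4-MU dye-equivalent concentration using an on-plate six-point 4-MU standard curve.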
A350 fluor: compounds fluorescent in Alexa 350 spectral region. Compound autofluorescence, 340/450 nm, Alexa 350 dye-equivalents; active compounds read high. max dye-equivalent concentration, M. 11% of 59,000 active. AID 590; in the data active = max dye-equivalent concentration above about 10 nM; inconclusive = mostly about 1.1 nM to 9.6 nM
HADH2 inh: HADH2 (human) dehydrogenase inhibition; Q99714; recombinant HADH2, NADH fluorescence, beta-hydroxybutyryl-CoA; Potency, µM (highest dose often 57.1 µM), for inactives: at the top dose activity change, negative = inhibition, usual class: inhibitors; 3.4% of 73,000 active; note: potency is the fitted concentration of half-maximal effect; % is set by controls: 0 for no effect and ±100 for the full control effect; nearly all actives have a fitted effect of over 60% in size
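Read-out: 360 nm excitation, 450 nm emission, kinetic over 4 min. Conditions: His-tagged human HADH2 20 nM, pH 9.0 Tris with Tween-20, 1 mM NAD+, 90 uM beta-hydroxybutyryl-CoA.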
HSD17B inh: blocks hydroxysteroid 17-beta dehydrogenase activity; recombinant HSD17B10, NADH fluorescence kinetic; Potency, µM (highest dose often 57.1 µM), inactives show at the top dose activity change, negative = inhibition, hits mostly inhibitors; 7.6% of 75,000 active; AID 893;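 note: the protocol describes HADH2 (HSD17B10) and not the HSD17B4 of the title; potency is the fitted concentration of half-maximal effect; % is set by controls: 0 for no effect and ±100 for the full control effect; nearly all actives have a fitted effect of over 70% in size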
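His-tagged E. coli-expressed HADH2 at 20 nM in 100 mM Tris-HCl pH 9.0 with 0.01 % Tween-20, preincubated 15 min with compound at room temperature. Reaction with 1 mM NAD+ and 90 uM beta-hydroxybutyryl coenzyme A; NADH fluorescence (360/450 nm) read kinetically over 4 min, last minus first point.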
Active calls of the source: *; i = inactive; ? = inconclusive; . = not tested or not shown; [ ] = dose if it differs, or a comment. Rows were chosen to be rich in hits. Some 13% of all compounds tested hit in one or more screens of this group. Unless noted, calls come from the whole dose curve; as a rule, active = well fitted curve in the direction sought with a large enough effect; inconclusive = small, poorly fitted or top-dose-only effect, or another doubt; inactive = no such curve, though single readings can be large; an effect the other way counts as inactive or inconclusive.

SMILES | GBA activity | AID923 | 4-MU autofl | A350 fluor | HADH2 inh | HSD17B inh
CC(=O)Nc1ccc(Nc2ncnc3c2cnn3-c2cccc(C)c2)cc1 | . | -0.9% | . | . | 211.5% | 26.0%
C/C(=C\c1ccc(C(=O)O)cc1)c1ccc2c(c1)C(C)(C)CCC2(C)C | . | -2.5% | i | i | ? | 25.1µM*
CCCCOc1ccc(C(=O)NC)cc1 | >76.9 | 1.2% | ? | ? | 2.7% | 7.7%
O=C(COC(=O)C1CCC1)Nc1ccc(OC(F)F)cc1 | >15.4 | 0.2% | ? | ? | 9.2% | 4.7%
COc1ccc2c(c1)[nH]c1c(=O)n(CCN(C)C)cnc12 | . | . | i | i | . | .
CCN1CCCC1CN(Cc1cc2cc(C)cc(C)c2[nH]c1=O)C(=O)Nc1ccccc1OC (stereo not given) | >76.9 | 3.3% | ? | ? | -3.8% | -24.7%
COC(=O)[C@@H]1O[C@@H](c2c(OC)c(OC)c(C)c(OC)c2OC)[C@H](C)[C@@H](O)[C@@H]1C | . | -2.1%[11.5 µM] | . | . | -0.2%[11.4 µM] | 0.4%[11.4 µM]
CO[C@@H]1COC(=O)CCC[C@@H](C)[C@H](OC)COC(=O)CCC[C@H]1C | . | -0.2%[11.5 µM] | . | . | -11.4%[11.4 µM] | 5.0%[11.4 µM]
CN1C(=O)CCC1c1cccnc1 (stereo not given) | . | -0.9% | . | . | . | -7.3%
Cc1ccc2cc(C)c(N3CCN(c4ccccn4)CC3)nc2c1 | . | 2.0% | ? | ? | ? | ?
OCCOCCNc1ncnc2c1cnn2-c1ccc(Cl)cc1 | . | . | 1.36e-08M* | ? | . | .
c1cncc(CNc2ncncc2-c2ccc3c(c2)OCO3)c1 | . | -1.9% | i | i | 10µM* | -18.9%
COCOc1ccc(Br)cc1C(=O)/C=C\c1ccc2c(c1)OCO2 | . | 1.1%[11.5 µM] | . | . | -9.7%[11.4 µM] | -5.1%[11.4 µM]
CC(=O)NCCNc1cc(-c2ccccc2CN(C)C)ncn1 | . | 1.8% | i | i | -3.8% | -24.6%
CCOC(=O)c1sc(NC(=O)CSc2nnc3c4ccccc4n(CC)c3n2)nc1C | . | 1.1% | . | . | ? | ?
CCCCN(CCCNC(=O)C1CCN(S(=O)(=O)N2CCOCC2)CC1)c1ccccc1 | . | 0.0% | 7.36e-07M* | 7.96e-07M* | 0.6% | -7.2%
COc1cc(C(=O)N(Cc2cc3ccccc3[nH]c2=O)CC2CCCO2)cc(OC)c1OC (stereo not given) | >76.9 | 0.5% | i | i | -3.7% | -12.3%
OC[C@@H]1O[C@H](n2cnc3c(/C=C(\O)c4ccccc4)ncnc32)[C@H](O)[C@@H]1O | . | -0.9%[11.5 µM] | ? | ? | 15.1%[11.4 µM] | 8.6%[11.4 µM]
N#Cc1c(N2CCN(C(=O)c3ccco3)CC2)nc(-c2ccccc2)c2c1CCCC2 | . | 11.0% | . | . | 31.6µM* | 31.6µM*
O=C(Nc1ccc(N2CCN(C(=O)c3ccccc3)CC2)cc1)c1cc2ccccc2o1 | >76.9 | -1.9% | i | i | 2.7% | 3.16µM*
c1ccc(-n2ncc3c(NCc4ccccn4)ncnc32)cc1 | >76.9 | -1.3% | i | i | -7.3% | 31.6µM*
CCN(CC)CCNc1ncnc2c1[nH]c1ccc(OC)cc12 | . | . | 4.86e-08M* | 5.38e-08M* | . | .
CCCCCOC(=O)c1cc(=O)[nH]c2ccccc12 | >76.9 | 1.3% | 1.55e-08M* | 1.9e-08M* | 9.4% | -13.4%
C/C=C(\C)CN1CCc2cc(OC)c(OC)cc2C1 | >76.9 | 2.0% | 1.27e-08M* | 1.43e-08M* | 20.7% | -11.0%
Cc1ccc(C)c(NS(=O)(=O)c2cc(C(N)=O)ccc2C)c1 | >76.9 | 0.2% | i | i | 4.5% | 11.0%
Cc1cc(C)c2c(CN3CCN(C/C=C/c4ccccc4)CC3)cc(=O)oc2c1 | >76.9 | 0.4% | 3.45e-08M* | 4.23e-08M* | 16.9% | -8.6%
